# Measurements published in PubChem BioAssay (Tox21).
# Records with an inconclusive call do not appear. Entries that show only a call come without a potency. Values without a mark were called inactive. Active and inactive are the calls of the source. The call rests on the fitted dose curve; in most records, active means well fitted cell-killing curve with a large enough effect in the repeat runs; inconclusive means weak or mixed curves, or effect the other way; inactive means flat fitted curve, though single readings scatter.
# Experiments:
# [1] = cAMP Responsive Elements (CRE) small molecule antagonists, cell-based qHTS assay: qHTS cell viability counter screen (AID 2060913); further: nearly all actives have a fitted effect of over 40% in size
# How it was run: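 Steps: cells plated and held 18 hrs at 37 C/5% CO2; compounds and NKH477 (0.25 uM final) added; 3 hrs incubation; reporter substrate read; CellTiter-Glo added to measure cytotoxicity by luminescence.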
# [2] = cAMP Responsive Elements (CRE) small molecule agonists, cell-based qHTS assay: qHTS cell viability counter screen (AID 2060914);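 further: viability read after 3 h of compound exposure; nearly all actives have a fitted effect of over 50% in size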
# How it was run: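 Cytotoxicity counter screen multiplexed with the CRE-bla reporter assay in HEK 293T cells: 3 h compound exposure at 37 °C, followed by CellTiter-Glo luminescence measured in the same wells.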
SMILES,Potency [1],Potency [2],"viability change, negative = cytotoxic [1]","activity change, negative = cytotoxicity [2]"
CCOC(=O)[C@H](CCc1ccccc1)N[C@@H](C)C(=O)N1CCC[C@H]1C(=O)O,inactive,inactive,–,–
Cc1cc(N)c(S(=O)(=O)O)cc1Cl,inactive,inactive,–,–
CS(=O)(=O)c1ccc([C@@H](O)[C@@H](CO)NC(=O)C(Cl)Cl)cc1,inactive,inactive,–,–
C[C@](N)(Cc1ccc(O)cc1)C(=O)O,–,–,-1.28% [at 8.39 µM],-8.98% [at 8.39 µM]
CCN(CC)CCNc1ccc(CO)c2sc3ccccc3c(=O)c12,inactive,inactive,–,–
Nc1cc(C(=O)O)ccc1Cl,inactive,inactive,–,–
Cc1cccc(Nc2ccncc2S(=O)(=O)NC(=O)NC(C)C)c1,inactive,inactive,–,–
COc1ccc(-c2coc3cc(O)cc(O)c3c2=O)cc1,inactive,inactive,–,–
